# Measured values from PubChem BioAssay (EPA / NIEHS).
# Activity calls are given as the source filed them. The calls were made as follows: active = hit-call score of the fitted dose curve at least 0.9, where 1 is the maximum; inactive = score below 0.9.
# Read-out: Matrix Metallopeptidase 1 (MMP1), MMP1 (gene 4312)
# Assay: BSK_BE3C_MMP1: BioMAP Diversity Plus: BE3C Assay for Matrix Metallopeptidase 1 (MMP1) Biomarker Activity (AID 2283024)
# Details: primary human bronchial epithelial cells; actives raise or lower the signal
# How it was run: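 Human bronchial epithelial cells (BE3C system) exposed to compound for 24 h; MMP1 then quantified by ELISA. Activity was fitted in both directions relative to DMSO.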
Compound,outcome,AC50
CC(C)(N=C=O)c1cccc(C(C)(C)N=C=O)c1,inactive,–
CC(=O)Nc1ccc(C(=O)CCl)cc1,–,13.2 µM (active)
CC(C)(C)CC(C)(C)c1ccc(OCCOCC[N+](C)(C)Cc2ccccc2)cc1,–,6.86 µM (active)
CC=Cc1ccc(OCC)c(O)c1,inactive,–

# Read-out: not listed separately
# Assay: BSK_3C_Vis: BioMAP Diversity Plus: 3C Assay for Morphology Visualization (AID 2283025);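 also: fitted both ways so gain or loss versus DMSO counts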;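 as to AC50: light microscopy image of cell morphology used as background control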
# Details: primary human endothelial cells (HUVEC)
# How it was run: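 Chemicals were added to primary human umbilical vein endothelium, cells were incubated 24 h, and morphology was then visualized by light microscopy. Gain or loss of signal was fitted bidirectionally relative to DMSO.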
Compound,outcome,AC50
CC(C)(N=C=O)c1cccc(C(C)(C)N=C=O)c1,inactive,–
CC(=O)Nc1ccc(C(=O)CCl)cc1,–,4.8 µM (active)
CC(C)(C)CC(C)(C)c1ccc(OCCOCC[N+](C)(C)Cc2ccccc2)cc1,–,9.69 µM (active)
CC=Cc1ccc(OCC)c(O)c1,inactive,–

# Read-out: Pselectin, SELP (gene 6403)
# Assay: BSK_4H_Pselectin: BioMAP Diversity Plus: 4H Assay for Pselectin Biomarker Activity (AID 2283026)
# Details: primary human endothelial cells (HUVEC); actives raise or lower the signal
# How it was run: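 ELISA read-out of P-selectin on human umbilical vein endothelium after 24 h of dosing. Values derive from bidirectional fitting relative to DMSO. Parallel SRB protein staining flagged overt cytotoxicity.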
Compound,outcome,AC50
CC(C)(N=C=O)c1cccc(C(C)(C)N=C=O)c1,inactive,–
CC(=O)Nc1ccc(C(=O)CCl)cc1,–,4.79 µM (active)
CC(C)(C)CC(C)(C)c1ccc(OCCOCC[N+](C)(C)Cc2ccccc2)cc1,–,5 µM (active)
CC=Cc1ccc(OCC)c(O)c1,inactive,–

# Read-out: not listed separately
# Assay: BSK_4H_SRB: Viability Assessment in the BioMAP Diversity Plus: 4H Assay (AID 2283027);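 also: cells exposed to compound for 24 h before staining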;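 as to AC50: curves fitted both ways versus DMSO so AC50 may be loss or gain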
# Details: primary human endothelial cells (HUVEC)
# How it was run: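 Human umbilical vein endothelial cells, 24 h after chemical dosing; total protein measured by 0.1% sulforhodamine B staining after 10% TCA fixation, read at 560 nm. Bidirectional fitting against DMSO.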
Compound,outcome,AC50
CC(C)(N=C=O)c1cccc(C(C)(C)N=C=O)c1,inactive,–
CC(=O)Nc1ccc(C(=O)CCl)cc1,–,6.69 µM (active)
CC(C)(C)CC(C)(C)c1ccc(OCCOCC[N+](C)(C)Cc2ccccc2)cc1,–,5.82 µM (active)
CC=Cc1ccc(OCC)c(O)c1,inactive,–

# Read-out: not listed separately
# Assay: BSK_BE3C_SRB: Viability Assessment in the BioMAP Diversity Plus: BE3C Assay (AID 2283028);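 as to AC50: fitted both ways so AC50 may mark signal gain or loss versus DMSO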
# Details: primary human bronchial epithelial cells
# How it was run: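 Human bronchial epithelial primary cells in confluent culture, 24 h after chemical dosing; total protein by 0.1% SRB staining after 10% TCA fixation, read at 560 nm. Bidirectional fitting versus DMSO baseline.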
Compound,outcome,AC50
CC(C)(N=C=O)c1cccc(C(C)(C)N=C=O)c1,inactive,–
CC(=O)Nc1ccc(C(=O)CCl)cc1,inactive,–
CC(C)(C)CC(C)(C)c1ccc(OCCOCC[N+](C)(C)Cc2ccccc2)cc1,–,8.4 µM (active)
CC=Cc1ccc(OCC)c(O)c1,inactive,–

# Read-out: Thrombomodulin, THBD (gene 7056)
# Assay: BSK_3C_Thrombomodulin: BioMAP Diversity Plus: 3C Assay for Thrombomodulin Biomarker Activity (AID 2283029)
# Details: primary human endothelial cells (HUVEC); actives raise or lower the signal
# How it was run: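 Read-out is ELISA of thrombomodulin on human umbilical vein endothelium 24 h after chemical dosing. Gain or loss of signal is scored relative to DMSO. Overt cytotoxicity is checked in parallel cultures by sulforhodamine B staining.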
row,Compound,outcome
1,CC(C)(N=C=O)c1cccc(C(C)(C)N=C=O)c1,inactive
2,CC(=O)Nc1ccc(C(=O)CCl)cc1,inactive
3,CC(C)(C)CC(C)(C)c1ccc(OCCOCC[N+](C)(C)Cc2ccccc2)cc1,inactive
4,CC=Cc1ccc(OCC)c(O)c1,inactive

# Read-out: Urokinase-type plasminogen activator receptor (uPAR), PLAUR (gene 5329)
# Assay: BSK_4H_uPAR: BioMAP Diversity Plus: 4H Assay for Urokinase-type plasminogen activator receptor (uPAR) Biomarker Activity (AID 2283030)
# Details: primary human endothelial cells (HUVEC); actives raise or lower the signal
# How it was run: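 Human umbilical vein endothelial cells in the 4H system, 24 h after chemical dosing. Cell-surface uPAR measured by ELISA, fitted in both directions versus DMSO; cytotoxicity checked by SRB total protein in parallel cultures.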
Compound,outcome,AC50
CC(C)(N=C=O)c1cccc(C(C)(C)N=C=O)c1,inactive,–
CC(=O)Nc1ccc(C(=O)CCl)cc1,–,9.47 µM (active)
CC(C)(C)CC(C)(C)c1ccc(OCCOCC[N+](C)(C)Cc2ccccc2)cc1,–,4.64 µM (active)
CC=Cc1ccc(OCC)c(O)c1,inactive,–
